# For some assays here: Entries with a potency or affinity are not part of this list.
# How the values were obtained:
# Set-up in all cases: scale not given: direction of the effect not stated beside the values
# [1] = biological target: Protein translocase subunit SecA (Escherichia coli (strain K12)) (UniProt P10408); assay: Assay to Identify E. coli SecA ATPase Inhibitors; assay type: functional; details: 30 µM
# [2] = biological target: T1, Ubiquitin-activating enzyme e1, putative (Leishmania donovani (strain BPK282A1)) (UniProt E9BSI1); assay: Leishmania donovani Ubiquitin Activating Enzyme (LdE1); assay type: functional; details: 30 µM
# T1 sequence (whole entry): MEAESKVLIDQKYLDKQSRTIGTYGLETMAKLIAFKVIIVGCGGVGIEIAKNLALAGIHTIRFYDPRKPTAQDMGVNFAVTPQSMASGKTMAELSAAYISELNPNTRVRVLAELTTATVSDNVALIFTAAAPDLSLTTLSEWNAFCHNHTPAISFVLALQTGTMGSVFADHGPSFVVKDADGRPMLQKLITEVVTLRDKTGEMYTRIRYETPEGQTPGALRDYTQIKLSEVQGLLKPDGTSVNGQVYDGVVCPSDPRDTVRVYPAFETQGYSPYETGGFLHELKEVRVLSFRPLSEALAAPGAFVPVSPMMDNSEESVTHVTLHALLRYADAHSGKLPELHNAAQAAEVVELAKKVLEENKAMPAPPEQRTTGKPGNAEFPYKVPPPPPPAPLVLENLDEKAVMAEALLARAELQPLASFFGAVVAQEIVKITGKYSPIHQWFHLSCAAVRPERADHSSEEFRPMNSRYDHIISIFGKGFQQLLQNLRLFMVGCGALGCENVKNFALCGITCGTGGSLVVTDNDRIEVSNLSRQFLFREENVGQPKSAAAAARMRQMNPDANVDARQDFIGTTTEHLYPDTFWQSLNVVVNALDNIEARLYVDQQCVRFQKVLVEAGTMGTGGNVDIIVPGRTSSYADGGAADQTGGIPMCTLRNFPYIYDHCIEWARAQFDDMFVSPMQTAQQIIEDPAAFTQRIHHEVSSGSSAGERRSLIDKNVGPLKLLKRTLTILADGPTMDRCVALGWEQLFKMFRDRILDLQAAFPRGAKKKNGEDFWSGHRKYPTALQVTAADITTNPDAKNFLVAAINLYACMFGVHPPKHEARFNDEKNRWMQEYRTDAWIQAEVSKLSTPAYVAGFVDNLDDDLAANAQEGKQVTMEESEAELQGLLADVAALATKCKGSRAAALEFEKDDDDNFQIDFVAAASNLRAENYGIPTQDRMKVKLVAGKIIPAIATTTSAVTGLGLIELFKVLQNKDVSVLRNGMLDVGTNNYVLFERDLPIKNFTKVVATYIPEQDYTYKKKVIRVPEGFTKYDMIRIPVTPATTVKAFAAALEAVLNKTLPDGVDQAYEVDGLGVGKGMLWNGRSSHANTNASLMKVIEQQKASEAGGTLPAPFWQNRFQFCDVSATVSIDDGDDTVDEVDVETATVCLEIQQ
# [3] = biological target: AMP-activated protein kinase, AMPK (Homo sapiens) (UniProt P54646+O43741+P54619+Q9UGJ0+Q9Y478+Q13131+Q9UGI9); assay: AMP-dependent Kinase enzyme assay. An in vitro enzyme assay that detects ADP turnover that is directly proportional to AMPK activity. This uses naive AMPK that is activated during the assay with MK-8722; assay type: functional; details: 30 µM
# [4] = biological target: Sialic acid-binding Ig-like lectin 9 (Homo sapiens) (UniProt Q9Y336); assay: Hs-Siglec9 ALPHAscreen SOP 20170721; details: 10 µM
# Trypanosoma cruzi = assay: Trypanosoma cruzi phosphomannomutase and mannose-1-phosphate guanylyltransferase assay; assay type: functional; details: 10 µM
# [5] = biological target: T2, Arginase-2, mitochondrial (Homo sapiens) (UniProt P78540); assay: in vitro enzyme assay to detect the production of urea directly proportional to the activity of Arginase II; assay type: functional; details: 33.3 µM; further: in the data most compounds retested in dose-response had high values
# T2 sequence (whole entry): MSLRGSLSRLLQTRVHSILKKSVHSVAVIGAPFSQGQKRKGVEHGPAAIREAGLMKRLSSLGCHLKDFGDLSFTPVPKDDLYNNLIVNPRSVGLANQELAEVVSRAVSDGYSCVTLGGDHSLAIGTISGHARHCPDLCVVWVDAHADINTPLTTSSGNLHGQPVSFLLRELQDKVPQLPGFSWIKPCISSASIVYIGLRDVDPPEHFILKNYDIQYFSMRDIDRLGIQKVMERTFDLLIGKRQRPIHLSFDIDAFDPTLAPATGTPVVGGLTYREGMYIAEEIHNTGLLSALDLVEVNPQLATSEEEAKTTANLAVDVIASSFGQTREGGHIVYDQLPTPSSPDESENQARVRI
# [6] = biological target: T3, Proteasome subunit beta (Trypanosoma cruzi) (UniProt O96673); assay: Trypanosoma cruzi proteasome chymotrypsin-like activity (TcProtChymo) assay.; further: in the data most compounds retested in dose-response had high values; assay type: functional; details: 9.37 µM
# T3 sequence (whole entry): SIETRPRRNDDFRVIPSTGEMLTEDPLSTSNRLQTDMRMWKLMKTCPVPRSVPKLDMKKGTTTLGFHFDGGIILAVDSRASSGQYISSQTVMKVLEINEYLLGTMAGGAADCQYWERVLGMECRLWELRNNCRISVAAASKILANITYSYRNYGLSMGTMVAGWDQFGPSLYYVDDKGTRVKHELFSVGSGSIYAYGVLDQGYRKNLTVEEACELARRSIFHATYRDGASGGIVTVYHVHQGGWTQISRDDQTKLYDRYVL
# Homo sapiens = species: Homo sapiens; assay: To identify inhibition of the IFN signalling (Jak-Stat) pathway via expression of an eGFP reporter gene under the control of an IFN-stimulated response element (ISRE) containing MxA promoter.; assay type: functional; details: 30 µM
# [7] = biological target: T4, Tyrosyl-tRNA synthetase, putative (Trypanosoma cruzi (strain CL Brener)) (UniProt Q4DSP6); assay: Trypanosoma cruzi tyrosyl tRNA synthetase (TcYRS) _High Tyrosine SOP; assay type: functional; details: 30 µM; further: in the data most compounds retested in dose-response had high values
# T4 sequence (whole entry): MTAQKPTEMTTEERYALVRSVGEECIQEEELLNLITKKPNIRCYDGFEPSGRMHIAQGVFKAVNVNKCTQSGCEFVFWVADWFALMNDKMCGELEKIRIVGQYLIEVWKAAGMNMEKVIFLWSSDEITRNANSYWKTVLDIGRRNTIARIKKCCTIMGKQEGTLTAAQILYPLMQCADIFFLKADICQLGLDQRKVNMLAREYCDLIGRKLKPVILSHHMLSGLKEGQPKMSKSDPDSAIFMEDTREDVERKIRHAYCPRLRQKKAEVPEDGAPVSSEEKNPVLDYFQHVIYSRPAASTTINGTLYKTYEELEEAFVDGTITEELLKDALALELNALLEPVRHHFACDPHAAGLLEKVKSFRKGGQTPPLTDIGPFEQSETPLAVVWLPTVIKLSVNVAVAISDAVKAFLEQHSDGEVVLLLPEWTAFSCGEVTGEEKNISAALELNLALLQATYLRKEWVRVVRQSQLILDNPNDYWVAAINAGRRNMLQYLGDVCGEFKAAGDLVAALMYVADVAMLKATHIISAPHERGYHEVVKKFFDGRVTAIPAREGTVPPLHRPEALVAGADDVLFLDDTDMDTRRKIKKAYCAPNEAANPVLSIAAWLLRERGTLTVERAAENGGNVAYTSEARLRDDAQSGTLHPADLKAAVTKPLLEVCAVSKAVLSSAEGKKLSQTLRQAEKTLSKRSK
# [8] = biological target: T4, Tyrosyl-tRNA synthetase, putative (Trypanosoma cruzi (strain CL Brener)); assay: Trypanosoma cruzi tyrosyl tRNA synthetase (TcYRS) SOP; assay type: functional; details: 30 µM
# [9] = biological target: Chromo domain-containing protein 1 (Saccharomyces cerevisiae (strain ATCC 204508 / S288c) (Baker's yeast)) (UniProt P32657); assay: ScCHD-1 Enzyme Inhibition Assay; assay type: functional; details: 30 µM; further: in the data most compounds retested in dose-response had high values
# Chain of Chromo domain-containing protein 1 (Saccharomyces cerevisiae (strain ATCC 204508 / S288c) (Baker's yeast)) (P32657 whole entry, the tested form may be a part): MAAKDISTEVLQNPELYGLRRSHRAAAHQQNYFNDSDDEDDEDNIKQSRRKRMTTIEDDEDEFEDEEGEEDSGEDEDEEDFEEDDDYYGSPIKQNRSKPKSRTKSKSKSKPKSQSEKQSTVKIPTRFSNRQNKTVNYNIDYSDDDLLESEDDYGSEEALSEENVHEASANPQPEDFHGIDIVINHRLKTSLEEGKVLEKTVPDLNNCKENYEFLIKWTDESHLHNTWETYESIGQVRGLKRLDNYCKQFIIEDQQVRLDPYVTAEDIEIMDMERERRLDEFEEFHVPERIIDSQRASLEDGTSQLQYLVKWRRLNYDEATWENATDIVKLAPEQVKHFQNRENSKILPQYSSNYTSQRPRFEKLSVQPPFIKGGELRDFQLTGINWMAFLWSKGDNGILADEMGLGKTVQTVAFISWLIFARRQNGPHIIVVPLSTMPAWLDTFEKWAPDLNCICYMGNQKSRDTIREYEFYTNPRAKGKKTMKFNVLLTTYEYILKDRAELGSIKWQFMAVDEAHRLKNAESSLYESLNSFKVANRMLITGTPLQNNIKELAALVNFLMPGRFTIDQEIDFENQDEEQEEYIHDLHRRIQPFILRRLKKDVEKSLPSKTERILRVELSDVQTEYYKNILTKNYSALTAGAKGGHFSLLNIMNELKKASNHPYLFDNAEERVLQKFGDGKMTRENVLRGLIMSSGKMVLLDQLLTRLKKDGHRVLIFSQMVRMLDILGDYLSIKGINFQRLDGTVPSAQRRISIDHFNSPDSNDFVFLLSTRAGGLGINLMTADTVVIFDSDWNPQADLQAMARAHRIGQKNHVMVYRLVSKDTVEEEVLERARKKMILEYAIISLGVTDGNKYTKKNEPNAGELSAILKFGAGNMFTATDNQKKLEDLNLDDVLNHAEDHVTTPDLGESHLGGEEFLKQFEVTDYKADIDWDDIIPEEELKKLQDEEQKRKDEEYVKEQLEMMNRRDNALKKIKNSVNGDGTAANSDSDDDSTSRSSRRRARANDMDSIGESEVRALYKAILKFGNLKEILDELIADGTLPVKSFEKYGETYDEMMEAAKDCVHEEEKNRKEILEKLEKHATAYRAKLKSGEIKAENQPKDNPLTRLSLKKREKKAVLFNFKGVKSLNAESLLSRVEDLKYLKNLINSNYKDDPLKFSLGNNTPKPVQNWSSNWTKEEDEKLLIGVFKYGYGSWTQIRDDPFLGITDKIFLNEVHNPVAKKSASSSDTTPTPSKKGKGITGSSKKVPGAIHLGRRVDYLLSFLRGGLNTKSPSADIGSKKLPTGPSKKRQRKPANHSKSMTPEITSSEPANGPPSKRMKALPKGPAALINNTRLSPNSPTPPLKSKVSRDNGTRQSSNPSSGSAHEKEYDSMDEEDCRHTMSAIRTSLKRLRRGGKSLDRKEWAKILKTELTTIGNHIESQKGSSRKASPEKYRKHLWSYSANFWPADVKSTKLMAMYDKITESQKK
# Chain of Protein translocase subunit SecA (Escherichia coli (strain K12)) (P10408 whole entry): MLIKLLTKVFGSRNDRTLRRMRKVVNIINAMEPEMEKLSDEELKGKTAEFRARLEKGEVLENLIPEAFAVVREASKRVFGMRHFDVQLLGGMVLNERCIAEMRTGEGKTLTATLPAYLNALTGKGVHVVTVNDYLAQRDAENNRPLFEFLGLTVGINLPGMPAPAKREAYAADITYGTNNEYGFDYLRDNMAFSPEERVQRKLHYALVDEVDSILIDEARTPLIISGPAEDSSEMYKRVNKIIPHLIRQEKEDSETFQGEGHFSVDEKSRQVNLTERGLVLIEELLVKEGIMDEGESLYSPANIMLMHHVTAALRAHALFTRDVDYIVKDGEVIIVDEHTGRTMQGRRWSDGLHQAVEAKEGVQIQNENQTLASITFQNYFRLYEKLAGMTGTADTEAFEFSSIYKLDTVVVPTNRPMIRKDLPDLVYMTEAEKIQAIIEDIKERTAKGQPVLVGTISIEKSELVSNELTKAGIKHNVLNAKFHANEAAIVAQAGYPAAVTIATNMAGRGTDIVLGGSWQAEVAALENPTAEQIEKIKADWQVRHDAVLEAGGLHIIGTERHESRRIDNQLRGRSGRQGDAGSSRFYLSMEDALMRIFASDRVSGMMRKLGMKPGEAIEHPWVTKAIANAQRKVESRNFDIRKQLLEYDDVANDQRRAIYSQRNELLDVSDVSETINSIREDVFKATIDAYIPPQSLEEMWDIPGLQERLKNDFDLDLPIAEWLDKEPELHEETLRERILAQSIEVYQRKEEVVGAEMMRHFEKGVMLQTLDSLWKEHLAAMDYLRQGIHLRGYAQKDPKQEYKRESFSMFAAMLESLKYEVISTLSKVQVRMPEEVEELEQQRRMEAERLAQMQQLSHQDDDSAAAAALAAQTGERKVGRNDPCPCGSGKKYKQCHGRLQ
# Chain of Sialic acid-binding Ig-like lectin 9 (Homo sapiens) (Q9Y336 whole entry): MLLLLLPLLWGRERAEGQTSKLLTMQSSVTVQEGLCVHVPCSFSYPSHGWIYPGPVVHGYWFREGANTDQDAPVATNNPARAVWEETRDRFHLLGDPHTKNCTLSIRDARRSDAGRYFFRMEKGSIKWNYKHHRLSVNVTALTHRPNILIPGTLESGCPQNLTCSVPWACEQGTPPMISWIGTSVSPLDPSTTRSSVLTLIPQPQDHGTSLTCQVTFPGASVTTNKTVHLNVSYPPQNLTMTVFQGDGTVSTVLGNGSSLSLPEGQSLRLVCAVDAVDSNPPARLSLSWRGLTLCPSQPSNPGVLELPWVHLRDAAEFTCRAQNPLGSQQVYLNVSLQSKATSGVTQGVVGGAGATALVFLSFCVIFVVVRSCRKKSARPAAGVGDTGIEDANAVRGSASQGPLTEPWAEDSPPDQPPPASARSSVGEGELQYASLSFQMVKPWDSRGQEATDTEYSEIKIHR
smiles,measurement,setting,value
Cc1cc(C)c2c(OCC(=O)NC(C)C)nn(C)c2n1,Percent Effect,[1],-3.72%
same,Percent Effect,[2],10.8%
same,Percent Effect,[3],-1.72%
same,Percent Effect,[4],25.4%
same,Percent Effect,Trypanosoma cruzi,7.72%
same,Percent Effect,[5],11.4%
same,Percent Effect,[6],6.9%
same,Percent Effect,Homo sapiens,10.7%
same,Percent Effect,[7],0.529%
same,Percent Effect,[8],12.2%
same,Percent Effect,[9],-13%
O=C(c1n[nH]c2c1CCN(Cc1nccs1)C2)N1CCCC1,Percent Effect,[1],-4.94%
same,Percent Effect,[2],5.41%
same,Percent Effect,[3],-4.39%
same,Percent Effect,[4],22.5%
same,Percent Effect,Trypanosoma cruzi,4.4%
same,Percent Effect,[5],0.744%
same,Percent Effect,[6],8.33%
same,Percent Effect,Homo sapiens,-0.319%
same,Percent Effect,[7],5.38%
same,Percent Effect,[8],6.17%
same,Percent Effect,[9],-10.3%
CCC(=O)N1CCC2(CC1)COc1ccccc1S(=O)(=O)N(C)C2,Percent Effect,[1],-4.24%
same,Percent Effect,[2],16.2%
same,Percent Effect,[3],-6.69%
same,Percent Effect,[4],20.9%
same,Percent Effect,Trypanosoma cruzi,1.27%
same,Percent Effect,[5],2.23%
same,Percent Effect,[6],9.7%
same,Percent Effect,Homo sapiens,7.17%
same,Percent Effect,[7],7.53%
same,Percent Effect,[8],18.5%
same,Percent Effect,[9],-11.2%
COc1ccc(NC(=O)c2ccc(-n3ncc(C#N)c3N)cc2)cn1,Percent Effect,[1],-3.59%
same,Percent Effect,[2],10.1%
same,Percent Effect,[3],0.744%
same,Percent Effect,[4],15.3%
same,Percent Effect,Trypanosoma cruzi,-3.68%
same,Percent Effect,[5],-4.94%
same,Percent Effect,[6],0.901%
same,Percent Effect,Homo sapiens,8.55%
same,Percent Effect,[7],4.43%
same,Percent Effect,[8],8.86%
same,Percent Effect,[9],-4.68%
O=C(Nc1cc(C(F)(F)F)c[nH]c1=O)c1ccco1,Percent Effect,[1],-2.24%
same,Percent Effect,[2],-2.63%
same,Percent Effect,[3],19.1%
same,Percent Effect,[4],5.92%
same,Percent Effect,Trypanosoma cruzi,0.28%
same,Percent Effect,[5],-15.5%
same,Percent Effect,[6],10.9%
same,Percent Effect,Homo sapiens,-15.5%
same,Percent Effect,[7],6.4%
same,Percent Effect,[8],6.17%
same,Percent Effect,[9],0.552%
O=C(CS(=O)(=O)c1ccccc1Cl)NC1CCCCNC1=O (stereo not given),Percent Effect,[1],-6.72%
same,Percent Effect,[2],13%
same,Percent Effect,[3],-4.35%
same,Percent Effect,[4],4.43%
same,Percent Effect,Trypanosoma cruzi,2.43%
same,Percent Effect,[5],-1.78%
same,Percent Effect,[6],6.93%
same,Percent Effect,Homo sapiens,-3.42%
same,Percent Effect,[7],2.91%
same,Percent Effect,[8],14.6%
same,Percent Effect,[9],-2.31%
CN(Cc1ccccc1Br)C(=O)Cn1nc(-c2ccc(F)cc2)oc1=O,Percent Effect,[1],2.65%
same,Percent Effect,[2],-5.26%
same,Percent Effect,[3],0.817%
same,Percent Effect,[4],-11.8%
same,Percent Effect,Trypanosoma cruzi,-6.33%
same,Percent Effect,[5],10.7%
same,Percent Effect,[6],10.8%
same,Percent Effect,Homo sapiens,10%
same,Percent Effect,[7],-24.5%
same,Percent Effect,[8],-28.6%
same,Percent Effect,[9],-1.2%
CC(C)c1nnc(CN2CCCC2Cn2cncn2)o1 (stereo not given),Percent Effect,[1],-4.03%
same,Percent Effect,[2],18.2%
same,Percent Effect,[3],-9.21%
same,Percent Effect,[4],3.1%
same,Percent Effect,Trypanosoma cruzi,5.99%
same,Percent Effect,[5],3.92%
same,Percent Effect,[6],10.3%
same,Percent Effect,Homo sapiens,-4.77%
same,Percent Effect,[7],6.8%
same,Percent Effect,[8],24.4%
same,Percent Effect,[9],-9.98%
Nc1nc(C2CCN(C(=O)c3cncs3)CC2)cs1,Percent Effect,[1],-7.01%
same,Percent Effect,[2],12.2%
same,Percent Effect,[3],9.81%
same,Percent Effect,[4],5.35%
same,Percent Effect,Trypanosoma cruzi,1.38%
same,Percent Effect,[5],0.232%
same,Percent Effect,[6],3.59%
same,Percent Effect,Homo sapiens,-3.51%
same,Percent Effect,[7],3.23%
same,Percent Effect,[8],11.7%
same,Percent Effect,[9],-8.22%
CC(C)N(C)C(=O)C1=NOC2(CCN(C(=O)c3ccncc3)C2)C1 (stereo not given),Percent Effect,[1],-3.37%
same,Percent Effect,[2],2.74%
same,Percent Effect,[3],-0.462%
same,Percent Effect,[4],-1.1%
same,Percent Effect,Trypanosoma cruzi,-1.79%
same,Percent Effect,[5],-5.19%
same,Percent Effect,[6],12.6%
same,Percent Effect,Homo sapiens,1.3%
same,Percent Effect,[7],1.04%
same,Percent Effect,[8],6.17%
same,Percent Effect,[9],-0.614%

# Reference: ChEMBL document CHEMBL3988442, “University of Dundee, Small-Polar-MMV Screening Library” (2021)
